Source: PubChem (National Center for Advancing Translational Sciences (NCATS))
TDP1 cell noCPT = qHTS for Inhibitors of human tyrosyl-DNA phosphodiesterase 1 (TDP1): qHTS in cells in absence of CPT; DT40 Tdp1-/- hTDP1 cells, no CPT, ATP luminescence, 48 h; Potency, µM (doses to about 46.2 µM), for inactives: top-dose activity change, negative = growth inhibition, hits mostly inhibitors; hit rate 15% among 420,000; also: potency is read from the fitted curve at half-maximal effect; nearly all actives have a fitted effect of over 55% in size
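Cells were dispensed at 400 per well, compounds added by pin tool, plates incubated ≥48 hr at 37 °C, then CellTiter-Glo added for 30 min at room temperature before luminescence reading. Line: DT40 Tdp1-/- complemented with hTDP1; camptothecin omitted.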
HT1080-NT tox = kills 2HG-producing HT-1080-NT fibrosarcoma cells | HT-1080-NT fibrosarcoma viability, CellTiter-Glo ATP luminescence, 48 h | Potency, µM (series often up to 46.1 µM), inactives show at the highest dose activity, negative = less viability, actives largely listed as cytotoxic | hit rate 1.6% among 360,000 | AID 686970;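 also: NT is the 2HG producing partner of a matched IDH1 knockdown line; potency is read from the fitted curve at half-maximal effect; 0% = DMSO-treated cells and -100% = media-only wells without cells; nearly all actives have a fitted effect of over 55% in size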
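750 cells/well, RPMI + 5% FBS; 2 h settle, compound pin-transfer, 48 h at 37 degrees C. CellTiter-Glo 10 min RT, luminescence. Normalized to DMSO and media-only wells.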
IL-1B inflam inh = inflammasome signaling inhibition, IL-1 beta readout; THP-1 LPS/ATP IL-1B secretion, AlphaLISA, 16 h; active compounds read low; activity change, % at 57.5 µM; hit rate 4.7% among 360,000; in the data active = activity change below about -50%; inconclusive = mostly about -30% to -49%
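THP-1 cells pretreated 1 hr with compounds (up to 57.5 uM final), then stimulated with LPS (250 ng/mL final) plus ATP (1.25 mM final); secreted IL-1B measured by AlphaLISA after 16 hr, decreased signal indicating inhibition.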
12-LOX inh = blocks human arachidonate 12S-lipoxygenase | hit rate 1.1% among 580,000 | P18054 | purified 12hLO, xylenol orange hydroperoxide absorbance | Potency, µM (doses to about 108 µM), for inactives: at the highest dose activity change, negative = inhibition, hits mostly inhibitors | AID 1671190; also: potency is read from the fitted curve at half-maximal effect
Target sequence (P18054 whole entry, looked up): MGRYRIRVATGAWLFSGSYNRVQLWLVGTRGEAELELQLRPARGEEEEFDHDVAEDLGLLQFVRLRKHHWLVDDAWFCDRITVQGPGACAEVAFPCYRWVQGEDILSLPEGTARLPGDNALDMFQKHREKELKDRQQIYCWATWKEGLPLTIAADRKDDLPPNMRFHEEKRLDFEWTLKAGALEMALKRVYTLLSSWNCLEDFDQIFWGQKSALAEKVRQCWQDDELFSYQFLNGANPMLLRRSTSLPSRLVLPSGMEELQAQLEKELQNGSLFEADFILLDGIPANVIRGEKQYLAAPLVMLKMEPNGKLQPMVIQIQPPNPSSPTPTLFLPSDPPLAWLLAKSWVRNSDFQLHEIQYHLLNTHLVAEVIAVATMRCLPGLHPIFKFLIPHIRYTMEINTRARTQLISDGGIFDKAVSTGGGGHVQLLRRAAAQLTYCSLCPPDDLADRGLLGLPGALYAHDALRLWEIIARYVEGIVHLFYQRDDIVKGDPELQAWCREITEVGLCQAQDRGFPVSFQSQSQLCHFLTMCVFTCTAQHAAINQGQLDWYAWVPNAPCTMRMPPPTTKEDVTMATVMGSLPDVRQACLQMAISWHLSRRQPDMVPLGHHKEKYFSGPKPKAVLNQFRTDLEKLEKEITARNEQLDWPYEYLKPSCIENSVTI
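Hydroperoxide product was detected by ferrous iron/xylenol orange as the 573 to 405 nm absorbance ratio. Arachidonic acid at 40 uM (final) was turned over for 30 min at room temperature by 150 nM human 12hLO, pH 7.0 Hepes buffer, after 15 min compound preincubation.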
HT1080 IDH1KD tx = kills HT-1080 cells with IDH1 knockdown; HT-1080 IDH1 knockdown viability, ATP luminescence, 48 h; Potency, µM (doses to about 46.1 µM), inactives show at the top dose activity, negative = toxicity, most hits filed as cytotoxic; hit rate 2% among 360,000; AID 686971;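 also: potency is read from the fitted curve at half-maximal effect; 0% = DMSO wells and -100% = cell-free medium wells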
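CellTiter-Glo luminescence after 48 h compound exposure at 37 degrees C of IDH1-knockdown HT-1080 cells in 5% FBS RPMI. %Activity scaled between DMSO wells and cell-free media wells, with curves fitted and assigned curve classes.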
DT40 TDP1 CPT = growth inhibition of DT40 Tdp1-/-;hTDP1 cells with camptothecin (screen for TDP1 inhibitors). chicken DT40 Tdp1-/-;hTDP1 cells + 20 nM CPT, ATP luminescence, 48 h. Potency, µM (doses to about 46.2 µM), inactives show at the top dose activity change, negative = growth inhibition, hits mostly inhibitors. hit rate 12% among 420,000; also: potency is read from the fitted curve at half-maximal effect; nearly all actives have a fitted effect of over 55% in size
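Chicken DT40 Tdp1-/- cells stably complemented with human TDP1 were seeded at 400 cells/well in medium containing 20 nM camptothecin, exposed to pin-transferred compounds, and grown at 37 °C for at least 48 hr. Viability was read as ATP luminescence.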
Active calls of the source: *; ? = inconclusive; / = no result shown; [ ] = another dose, or the depositor's remark. The sample as a whole holds a higher share of hits than the screen did. Unless noted, calls follow the shape of the dose curve; as a rule, active = well fitted curve in the direction sought with a large enough effect; inconclusive = small, poorly fitted or top-dose-only effect, or another doubt; inactive = no such curve, though single readings can be large; an effect the other way counts as inactive or inconclusive. Unless noted, % is scaled to controls: 0 for no effect and ±100 for the full control effect.

SMILES | TDP1 cell noCPT | HT1080-NT tox | IL-1B inflam inh | 12-LOX inh | HT1080 IDH1KD tx | DT40 TDP1 CPT
O=C(CCS(=O)(=O)c1ccc(Br)cc1)N1CCN(Cc2ccccc2)CC1 | ? | -1% | 10 | 38% | -1% | -30%
Cn1cnc([N+](=O)[O-])c1Oc1cccc2ccccc12 | 29µM* | ? | / | -5% | 21µM* | ?
O=C(c1cc2c(s1)-c1ccccc1OC2)N1CCc2ccccc2C1 | -7% | 4% | -13 | 22% | 6% | 12%
Clc1ccccc1C1CC(c2ccccc2)Nc2ncnn21 (configuration not stated) | ? | 1% | -3 | 426% | -11% | 15µM*
COc1ccc(/C=N/Nc2cc(C)nc3ccccc23)cc1 | ? | 18µM* | -107* | 0% | ? | ?
CN(C)c1ccc(C(=O)N2CCN(C/C=C/c3ccccc3)CC2)cc1 | / | / | / | 2% | / | /
Cc1cccc(C(=O)N2CCC(=O)N(C(COCc3ccccc3)Cc3ccccc3)CC2)c1 (configuration not stated) | 26µM* | -13% | -24 | 0% | -9% | ?
C[C@H]1C=C(C(=O)NCc2nc3ccccc3[nH]2)O[C@@H](OCCCCO)C1 | -20% | 5% | 5 | ? | 5% | -11%
O=C(COC(=O)Cc1ccc(Br)cc1)NCc1ccccc1 | -18% | 3% | 22 | 20% | 3% | -22%
COCCOc1ccc2c(n1)CCN(C(=O)c1cnccn1)C2 | / | / | / | 76% | / | /
COc1ccc2c(c1)c(C(C(=O)O)N1CCN(c3ccccc3OC)CC1)cn2CCC(=O)O (configuration not stated) | / | / | / | -17% | / | /
CCCOc1ccc(-c2csc(N)n2)cc1[N+](=O)[O-] | 10µM* | 1% | -28 | -23% | 11% | 15µM*
Cc1ccc(CNC(=O)C(=O)NCC(c2cccnc2)N2CCN(c3ccccc3F)CC2)cc1 (configuration not stated) | 5.8µM* | / | / | -5% | / | 13µM*
CC(C)Cn1cc(NC(=O)N2CCN(c3ccc(F)cc3)CC2)c2ccccc2c1=O | 18µM* | / | / | 3% | / | 15µM*
Cc1ccc(C(=O)Nc2cccc(-c3nc4ccccc4o3)c2)c(Cl)c1 | -27% | / | / | -9% | / | -26%
O=C(CCSC1CCc2ccccc2NC1=O)Nc1ccccc1 (configuration not stated) | / | / | / | 19% | / | /
Cc1cccc(Cn2c(SCC(N)=O)nc3c2c(=O)[nH]c(=O)n3C)c1 | / | / | / | 2% | / | /
CN1/C(=C\C(=O)COC(=O)c2ccc([N+](=O)[O-])o2)C(C)(C)c2ccccc21 | -15% | 1% | 8 | 0% | 3% | -11%
CCC(=O)N1CCc2c(C(=O)N3CCN(c4ccccc4Cl)CC3)cccc21 | / | / | / | 11% | / | /
CC(C)(C)NC(=O)C(=O)NNC(=O)COc1ccc(Br)cc1 | ? | 0% | -9 | -20% | -12% | -11%
CCN(CC(=O)Nc1ccccc1Br)Cc1nc2ccccc2c(=O)[nH]1 | ? | -5% | -9 | 26% | -6% | ?
CCOc1ccc(N2C(=O)c3n[nH]c(-c4cccs4)c3C2c2cccc(F)c2)cc1 (configuration not stated) | ? | / | / | -21% | / | ?
COc1ccc(-c2c3c(nc4sc(C(=O)Nc5ccc(Cl)cc5)c(N)c24)CC(C)(C)CC3=O)cc1 | 8.2µM* | / | / | -20% | / | 16µM*
CCOc1ccc(S(=O)(=O)Nc2cc3c(C(=O)OC)c(COC)oc3c3ccccc23)cc1 | 3.7µM* | / | / | -11% | / | 5.2µM*
CC(C)C[C@H](NC(=O)c1nc[nH]c1C(=O)N[C@@H](CC(C)C)C(=O)OC(C)(C)C)C(=O)OCc1ccccc1 | ? | ? | 0 | 74% | ? | ?
SMILES | TDP1 cell noCPT | HT1080-NT tox | IL-1B inflam inh | 12-LOX inh | HT1080 IDH1KD tx | DT40 TDP1 CPT
COc1ccccc1C(=O)NC(=S)Nc1cccc2cc(O)ccc12 | -23% | ? | -85* | 402% | ? | ?
COc1cc(SC)ccc1C(=O)NCc1ccc(C)cc1 | ? | 4% | -13 | 12% | ? | 16µM*
O=[N+]([O-])c1ccc2nc(-[n+]3c(-c4ccccc4)cc(-c4ccccc4)cc3-c3ccccc3)[nH]c2c1 | 21µM* | -1% | ? | / | -13% | 23µM*
Cc1ccc(C(=O)NC(=S)NNC(=O)c2ccccc2)cc1 | ? | -19% | 46 | ? | -25% | ?
O=C(/C=C/c1ccc2c(c1)OCO2)c1ccccn1 | 18µM* | 26µM* | -1 | ? | ? | 23µM*
Cc1ccc(S(=O)(=O)N(C)C)cc1NC(=O)COC(=O)/C=C/c1ccc2ccccc2n1 | ? | -2% | -106* | -22% | ? | ?
c1nc(N2CCOCC2)c2cc(-c3ccoc3)ccc2n1 | ? | / | / | ? | / | 8.2µM*
COc1ccccc1C1C(C(=O)Nc2ccccc2)=C(C)Nc2nc(-c3ccccc3)nn21 (configuration not stated) | ? | / | / | -18% | / | ?
CCOC(=O)C1CCN(C(=O)CSc2n[nH]c(-c3ccccc3Cl)n2)CC1 | ? | / | / | -21% | / | ?
COC(=O)C(c1ccccc1)N(Cc1cccc(CN(C(C(=O)OC)c2ccccc2)S(C)(=O)=O)c1)S(C)(=O)=O (configuration not stated) | 16µM* | 9% | 12 | 2% | 5% | ?
COc1cc(-c2cnc3c(NC=O)cc(-c4ccc(C)cc4)cn23)cc(OC)c1OC | 0.1µM* | ? | 112 | ? | ? | 0.16µM*
Cc1ccc(C(=O)N2CCOC(CN(Cc3ccco3)C(=O)c3ccc(F)cc3)C2)cc1 (configuration not stated) | / | / | / | 28% | / | /
Cc1c(C)c2c(c(C)c1O)CCC(C)(CCCC(C)CCCC(C)CCCC(C)C)O2 (configuration not stated) | -1% | / | / | / | / | -3%
COc1ccc(S(=O)(=O)c2cc(NS(=O)(=O)c3ccc(Cl)cc3)c(C)c(C)c2O)cc1 | 16µM* | / | / | -31% | / | -19%
CO[C@H]1[C@H](NC(=O)c2cn(C)c3ccccc23)c2ccccc2C12CCNCC2 | / | / | / | 32% | / | /
Cc1ccc(C)c(Nc2cc(C)nc3ccccc23)c1 | 16µM* | -10% | -70* | 0% | ? | 15µM*
O=C(NCc1nc2ccccc2[nH]1)C1=C[C@H](c2csc3ccccc23)C[C@H](OCc2ccc(CO)cc2)O1 | 15µM* | -5% | -29 | -4% | -19% | ?
COc1ccc(-c2noc([C@@H]3C[C@H](NCc4ccc(N(C)C)cc4)CN3C)n2)cc1 | / | / | / | 2%[176 µM] | / | /
Cc1ccc(-c2ccc(OCC(=O)N3CCOCC3)cc2)cc1 | ? | -8% | 0 | -29% | -14% | -9%
COCOc1cccc(CN2CCC2(C)C(=O)Nc2ccc(C)cc2)c1 (configuration not stated) | ? | ? | -14 | -4% | -25% | ?
CCn1c(CNC(=O)COc2ccc(C(C)C)cc2)nnc1SCC(=O)Nc1ccc(F)cc1 | -21% | ? | ? | 2% | ? | -6%
COc1ccc(C(=O)NC(NC(C)C)C(Cl)(Cl)Cl)cc1 (configuration not stated) | / | / | / | 18% | / | /
